We go through 14 compounds from PubChem BioAssay.

A short description of assay [1]: inhibitors of TNFa-induced NFkB p65 translocation, primary screen, imaging, HUVEC, MLSMR starter and 10KST1 sets (AID 438;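 active = inhibition above 20% together with a positive visual image hit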;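 note: compound added about 3h40 before a 20 min TNFalpha stimulation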;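 for inhibition: signal is the nuclear over cytoplasmic p65 intensity ratio per well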). The settings on record: HUVEC TNFa-induced p65 nuclear translocation; cell count: measured here: nuclei count (cytotoxicity indicator), at 2.08 µM; inhibition: at 2 µM, stronger effect = higher value, 0% TNFa-plus-vehicle, 100% no-TNFa wells.
Assay [2] can be described thus: reduction of polyQ htt aggregates in cells – imaging, exon1htt(103Q)mCFP cells, high-content imaging, primary screen (AID 483;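 active = visual image review flags a hit and inhibition of aggregation exceeds 20%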;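 note: compound exposure lasted 3 days before fixation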;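 for nuclei count: percent of the per-plate median nuclei count of sample wells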). The settings on record: exon1htt(103Q)mCFP cell line, aggregate imaging, at 2 µM; inhibition of aggregation: stronger effect = higher value; nuclei count: measured here: cell count, toxicity.
Assay [3] in a line: endothelial E-selectin expression blockers – imaging, HUVEC, immunofluorescence, MLSMR starter and 10KST1 sets, primary screen (AID 487).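 For inhibition: signal is fraction of cell area covered by stained E-selectin grains.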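 For nuclei count: 100% = median nuclei count of all wells on the same plate.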 Particulars: HUVEC TNFalpha-induced E-selectin immunofluorescence imaging, at 2 µM; inhibition: stronger effect = higher value; nuclei count: measured here: cell number, toxicity.
In assay [4] the target is Voltage-gated potassium channel subunit beta-2 (Rattus norvegicus) (UniProt P62483). Nature of the assay: inhibitors of rat Kvbeta2 reductase activity – biochemical, NADPH fluorescence, primary screen (AID 622;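 active = fluorescence slope higher than the sample average by over 3 SD, cut at about -0.22 in these data, passing the limit was not always enough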;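 note: slope of raw intensity against log time taken from 70 to 1610 s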). Particulars: recombinant KvBeta, 4-cyanobenzaldehyde reduction, at 10 µM, stronger effect = higher value.
For assay [5] the target is unchanged. Put plainly: enhancers of rat Kvbeta2 NADPH turnover – biochemical, NADPH fluorescence, primary screen (AID 623;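 active = NADPH fluorescence slope more negative than the mean of all samples by about 3 SD, 99.7% confidence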;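 note: fluorescence intensity change per second fitted from 20 to 320 s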). Particulars: Recombinant KvBeta, NADPH fluorescence decrease slope, 10 min; at 10 µM; stronger effect = lower value.
For assay [6], the target named is Alpha-2C adrenergic receptor (Homo sapiens) (UniProt P18825). Put plainly: compounds altering alpha2C-coupled GIRK flux – cell-based, HEK293 alpha2C/GIRK1/2, thallium flux, primary screen (AID 624;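 active = fluorescence slope after compound addition differing from the mean of all screened samples at 99.7% confidence, in either direction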;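 note: slope of fluorescence ratio to pre-addition baseline per second over 15 to 24 s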). The settings on record: thallium flux BTC fluorescence, at 10 µM, actives lie on both sides.
Assay [7] is described as follows: blockers of RIG-like receptor reporter activation – cell-based, Sendai virus stimulus, luciferase, 10K MLSCN set, TLR/RLR signaling modifier project, primary screen (AID 602276;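 active = inhibition at or above 50% at 10 µM; inactive = inhibition below 50%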;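 note: firefly luciferase from ISG56 promoter only with Renilla not read in this screen; 0% = Sendai virus plus DMSO and 100% = medium plus DMSO without virus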). Particulars: HEK293 RL24 IRF3 luciferase reporter, at 10 µM, stronger effect = higher value.
Assay [8] is described as follows: TLR3 IRF3 reporter activation blockers – cell-based, poly I:C stimulus, luciferase, 10K MLSCN set, primary screen (AID 602277;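 active = inhibition of the reporter signal at or above 50%; inactive = inhibition below 50%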). Particulars: HEK293-TLR3 RL24 IRF3 luciferase reporter, at 10 µM, stronger effect = higher value.

Molecules are shown by their SMILES. Activity calls are given as the source filed them.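 Rule for the calls, unless noted: active = visually confirmed hit in the image check and inhibition above 20%; inconclusive = visually confirmed hit but inhibition not above 20%; inactive = no visual hit in the image check.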

Sequence of Voltage-gated potassium channel subunit beta-2 (Rattus norvegicus) (P62483 whole entry, looked up): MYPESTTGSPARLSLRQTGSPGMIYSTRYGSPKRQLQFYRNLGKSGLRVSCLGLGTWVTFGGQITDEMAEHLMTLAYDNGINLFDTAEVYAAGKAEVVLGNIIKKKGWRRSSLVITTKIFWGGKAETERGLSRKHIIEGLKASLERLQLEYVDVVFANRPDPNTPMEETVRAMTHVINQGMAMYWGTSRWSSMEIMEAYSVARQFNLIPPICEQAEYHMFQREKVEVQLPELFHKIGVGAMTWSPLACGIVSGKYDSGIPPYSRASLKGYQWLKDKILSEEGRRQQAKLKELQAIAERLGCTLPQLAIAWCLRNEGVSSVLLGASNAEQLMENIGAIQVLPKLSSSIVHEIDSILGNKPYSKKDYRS
Sequence of Alpha-2C adrenergic receptor (Homo sapiens) (P18825 whole entry, looked up): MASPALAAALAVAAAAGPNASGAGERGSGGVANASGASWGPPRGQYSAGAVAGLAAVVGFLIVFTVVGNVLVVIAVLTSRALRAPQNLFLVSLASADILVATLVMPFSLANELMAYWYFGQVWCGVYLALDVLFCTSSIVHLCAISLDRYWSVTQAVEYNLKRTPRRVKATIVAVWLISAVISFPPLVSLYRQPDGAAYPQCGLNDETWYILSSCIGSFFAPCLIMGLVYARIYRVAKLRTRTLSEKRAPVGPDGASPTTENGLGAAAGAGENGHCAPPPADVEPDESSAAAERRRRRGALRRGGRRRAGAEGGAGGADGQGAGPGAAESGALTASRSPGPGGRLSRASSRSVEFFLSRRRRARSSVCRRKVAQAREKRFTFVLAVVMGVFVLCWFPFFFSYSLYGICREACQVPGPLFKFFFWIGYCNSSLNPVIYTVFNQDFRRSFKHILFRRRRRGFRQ

Take `Cc1nn(C)c(C)c1CN(C)C(=O)c1cc2nc(-c3ccco3)cc(C(F)(F)F)n2n1`: the cell count in assay [1] worked out at 419. Besides, the inhibition in assay [1] is 5.7% (inactive); in assay [3], -33.1% (inactive); in assay [7], 1.09% (inactive); in assay [8] it was -8.24% (inactive). The inhibition of aggregation in assay [2] is -21.4% (inactive). For the same compound, the nuclei count in assay [2] came to 128%; in assay [3], 106%. For the same compound, the fluorescence slope in assay [4] is -0.182 (inactive). Moreover, the NADPH fluorescence slope in assay [5] was -2e-05 (inactive). Further, the slope in assay [6] is 0.00389 (inactive).
As to `O=c1[nH]c(NCc2ccco2)nnc1Cc1ccccc1Cl`, the cell count in assay [1] was 643. In addition, the inhibition in assay [1] is 1.8% (inactive); in assay [3] it was -18.6% (inactive); in assay [7] it was 6.89% (inactive); in assay [8], 40.7% (inactive). For the same compound, the inhibition of aggregation in assay [2] is -15.1% (inactive). Also, the values for the nuclei count in assay [2] and in assay [3] were 111% and 124%, respectively. In addition, the fluorescence slope in assay [4] is -0.515 (inactive). For the same compound, the NADPH fluorescence slope in assay [5] was -0.000182 (inactive). Moreover, in assay [6], the slope is 0.0051 (inactive).
Consider `NC(=O)NC(c1ccccc1)c1ccccc1F` (centres undefined), for which the cell count in assay [1] worked out at 565. For the same compound, the inhibition in assay [1] was -4.8% (inactive); in assay [3], 36.7% (inactive); in assay [7] it was 2.53% (inactive); in assay [8], 25.9% (inactive). Moreover, the inhibition of aggregation in assay [2] is 12.6% (inactive). The values for the nuclei count in assay [2] and in assay [3] were 99.1% and 88.9%, respectively. In addition, the fluorescence slope in assay [4] is -0.317 (inactive). In addition, the NADPH fluorescence slope in assay [5] was 5.1e-06 (inactive). Moreover, the slope in assay [6] was 0.00595 (inactive).
Consider `CCOC(=O)Cc1csc(NC(=O)CSc2nnc(C)n2C)n1`, for which the cell count in assay [1] is 585. Further, the inhibition in assay [1] is 3.3% (inactive); in assay [3], -8.1% (inactive); in assay [7], -24.8% (inactive); in assay [8], -19.7% (inactive). The inhibition of aggregation in assay [2] was 17.4% (inactive). The values for the nuclei count in assay [2] and in assay [3] were 101% and 108%, respectively. Besides, the fluorescence slope in assay [4] was -0.448 (inactive). Also, the NADPH fluorescence slope in assay [5] is -2.5e-05 (inactive). The slope in assay [6] was 0.00393 (inactive).
Regarding `Cc1noc(C)c1CSc1nnc2scc(-c3ccc(Cl)cc3)n12`, in assay [1], the cell count stood at 339. Besides, the inhibition in assay [1] was -0.4% (inactive); in assay [3], -88.2% (inactive); in assay [7], -1.42% (inactive); in assay [8], 6.73% (inactive). Besides, in assay [2], the inhibition of aggregation was -18.6% (inactive). Moreover, the nuclei count in assay [2] was 120%; in assay [3] it was 122%. In addition, in assay [4], the fluorescence slope is -0.52 (inactive). Further, the NADPH fluorescence slope in assay [5] is -2.1e-05 (inactive). The slope in assay [6] is 0.00506 (inactive).
As for `Cc1cc(C)n(-c2nc3c(c(=O)n(Cc4ccc(Cl)c(Cl)c4)c(=O)n3C)n2C)n1`, the cell count in assay [1] was found to be 404. Moreover, the inhibition in assay [1] is -1.4% (inactive); in assay [3] it was -8.9% (inactive); in assay [7], 4.56% (inactive); in assay [8], 21.6% (inactive). Also, the inhibition of aggregation in assay [2] is 1.2% (inactive). In addition, the nuclei count was found to be 105% in assay [2] and 115% in assay [3]. The fluorescence slope in assay [4] was -0.6 (inactive). Besides, the NADPH fluorescence slope in assay [5] is -1.8e-05 (inactive). For the same compound, the slope in assay [6] was 0.00595 (inactive).
For the compound `O=C(OCCN(CCOC(=O)c1ccncc1)S(=O)(=O)c1cccs1)c1ccncc1`, the cell count in assay [1] is 888. The inhibition in assay [1] is 10.8% (inactive); in assay [3], -180% (inactive); in assay [7], 7.42% (inactive); in assay [8] it was 11.5% (inactive). For the same compound, the inhibition of aggregation in assay [2] is -22.1% (inactive). Also, the nuclei count in assay [2] came to 110%; in assay [3], 123%. In assay [4], the fluorescence slope was -0.581 (inactive). Further, the NADPH fluorescence slope in assay [5] is 1e-05 (inactive). For the same compound, in assay [6], the slope is 0.00486 (inactive).
Regarding `COC(=O)c1cc(S(=O)(=O)N2CCC(C)CC2)ccc1F`, the cell count in assay [1] turned out to be 552. Also, the inhibition was -17% (inactive) in assay [1], -24.3% (inactive) in assay [3], 15.3% (inactive) in assay [7] and 29.4% (inactive) in assay [8]. In addition, the inhibition of aggregation in assay [2] is -56.8% (inactive). For the same compound, the nuclei count worked out at 112% in assay [2] and 104% in assay [3]. The fluorescence slope in assay [4] is -0.452 (inactive). Further, the NADPH fluorescence slope in assay [5] is -0.000117 (inactive). Further, in assay [6], the slope is 0.00608 (inactive).
In the case of `O=C(O)CCn1c(=O)c2ccccc2c2ccccc2c1=O`, the cell count in assay [1] amounted to 557. The inhibition is 1% (inactive) in assay [1], 10.2% (inactive) in assay [3], -4.94% (inactive) in assay [7] and -9.95% (inactive) in assay [8]. Further, the inhibition of aggregation in assay [2] is -13.6% (inactive). Besides, the values for the nuclei count in assay [2] and in assay [3] were 118% and 101%, respectively. In addition, in assay [4], the fluorescence slope was -0.537 (inactive). Moreover, the NADPH fluorescence slope in assay [5] is 7e-06 (inactive). Further, in assay [6], the slope was 0.00528 (inactive).
Turning to `O=C(c1ccc2c(c1)[nH]c(=S)n1c3ccccc3nc21)N1CCN(c2ncccn2)CC1`, the cell count in assay [1] turned out to be 515. Further, the inhibition in assay [1] was 4.8% (inactive); in assay [3], -28.7% (inactive); in assay [7], 13.2% (inactive); in assay [8] it was 19.4% (inactive). The inhibition of aggregation in assay [2] is -5.1% (inactive). The nuclei count in assay [2] turned out to be 105%; in assay [3], 114%. In addition, the fluorescence slope in assay [4] was -0.347 (inactive). Besides, in assay [5], the NADPH fluorescence slope was -1.3e-05 (inactive). In assay [6], the slope is 0.00281 (inactive).
Consider `CCCn1c(SCC(=O)Nc2ccccc2C(=O)OCC)nc2c1c(=O)n(C)c(=O)n2C`, for which the cell count in assay [1] came out at 225. Also, the inhibition in assay [1] was -9.1% (inactive); in assay [3], -4.8% (inactive); in assay [7], 4.88% (inactive); in assay [8], 5.62% (inactive). The inhibition of aggregation in assay [2] is -9.7% (inactive). Also, the nuclei count was found to be 95.2% in assay [2] and 77.3% in assay [3]. In addition, in assay [4], the fluorescence slope was -0.402 (inactive). In addition, the NADPH fluorescence slope in assay [5] was -3.8e-05 (inactive). Moreover, in assay [6], the slope is 0.00524 (inactive).
Turning to `c1ccc(-c2ccccc2OCCn2cncn2)cc1`, the cell count in assay [1] was found to be 780. The inhibition is -12.5% (inactive) in assay [1], -63.6% (inactive) in assay [3], 2.95% (inactive) in assay [7] and 26% (inactive) in assay [8]. In addition, the inhibition of aggregation in assay [2] was 22.9% (inactive). Further, the nuclei count in assay [2] was found to be 112%; in assay [3] it was 111%. Besides, in assay [4], the fluorescence slope is -0.485 (inactive). Moreover, the NADPH fluorescence slope in assay [5] is -3e-05 (inactive). For the same compound, the slope in assay [6] is 0.00513 (inactive).
Take `Cc1ccc(NC(=O)CN(C)S(=O)(=O)c2cccc3nsnc23)cc1Cl`: in assay [1], the cell count came to 711. The inhibition in assay [1] was -16.4% (inactive); in assay [3], -20.4% (inactive); in assay [7] it was -17.3% (inactive); in assay [8], 100% (active). Moreover, the inhibition of aggregation in assay [2] was 7.2% (inactive). In addition, the nuclei count in assay [2] was 105%; in assay [3] it was 115%. In assay [4], the fluorescence slope was -0.333 (inactive). Besides, the NADPH fluorescence slope in assay [5] is -4.1e-05 (inactive). Also, in assay [6], the slope was 0.00467 (inactive).
As for `CC(C)Cn1c(=O)c(C2=NS(=O)(=O)c3ccccc3N2)c(O)c2ccccc21`, the cell count in assay [1] came out at 407. In addition, the inhibition is -0.4% (inactive) in assay [1], -61.6% (inactive) in assay [3], 15.1% (inactive) in assay [7] and 18% (inactive) in assay [8]. Further, the inhibition of aggregation in assay [2] is 10.3% (inactive). Further, the values for the nuclei count in assay [2] and in assay [3] were 93.8% and 125%, respectively. The fluorescence slope in assay [4] was -0.353 (inactive). In addition, in assay [5], the NADPH fluorescence slope is -0.000128 (inactive). In addition, the slope in assay [6] was 0.00697 (inactive).
